Measurements as given in PubChem BioAssay (Tox21).
Records with an inconclusive call do not appear. The source made the active and inactive calls. Unless noted, calls come from the whole dose curve; as a rule, active = well fitted curve in the direction sought with a large enough effect in the repeat runs; inconclusive = weak or mixed curves; inactive = no such curve, though single readings can be large; an effect the other way counts as inactive or inconclusive.

Legend:
[1] = A CellTox Green Cytotoxicity Assay to monitor cytotoxicity in HepG2 cells - 8 hour (AID 1224890); note: nearly all actives have a fitted effect of over 45% in size
Method in brief: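 Nonlytic assay: viable cells exclude the dye, so fluorescence scales with cell death. HepG2 at 600 cells/well, compounds added after 5 h, signal read across 40 h.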

[2] = qHTS assay to identify small molecule antagonists of the estrogen receptor alpha (ER-alpha) signaling pathway using the BG1 cell line in the presence of 0.1 nM 17-beta-estradiol - cell viability counter screen (AID 1259241); note: nearly all actives have a fitted effect of over 40% in size; note: potency is the fitted concentration of half-maximal effect
Method in brief: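 Estradiol-stimulated (0.1 nM) VM7Luc4E2 cells exposed to compounds 22 hr; viability measured by fluorescence of cleaved CellTiter-Fluor substrate after 30 min.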

[3] = qHTS assay to identify small molecule antagonists of the androgen receptor (AR) signaling pathway using the MDA cell line in the presence of 0.5 nM R1881 - cell viability counter screen (AID 1259242); note: nearly all actives have a fitted effect of over 45% in size; note: potency is the fitted concentration of half-maximal effect
Method in brief: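 R1881 at 0.5 nM final stimulated MDA-kb2 cells during 16 hr compound treatment at 37C. Cytotoxicity read: CellTiter-Fluor fluorescence after 30 min.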

[4] = target: Estrogen receptor (Homo sapiens) (UniProt P03372); experiment: qHTS assay to identify small molecule antagonists of the estrogen receptor alpha (ER-alpha) signaling pathway using the BG1 cell line in the presence of 0.1 nM 17-beta-estradiol (AID 1259244); note: nearly all actives have a fitted effect of over 50% in size; note: potency is the fitted concentration of half-maximal effect
Method in brief: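 VM7Luc4E2; 4xERE-luciferase; 0.1 nM E2 final; 22 h co-incubation, 37C; ONE-Glo luminescence after 30 min at room temperature.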

[5] = qHTS assay to identify small molecule HDAC inhibitors (AID 1259364); note: potency is the fitted concentration of half-maximal effect;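 note: wild-type HCT-116 cells with endogenous class I/II HDAC activity; nearly all actives have a fitted effect of over 45% in size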; for activity change, negative = inhibition: top concentration of the series differs between compounds
Method in brief: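 Relative class I and II HDAC activity is taken from the luminogenic signal in HCT-116 cells, with compound exposure 2 hr and reagent development 30 min at room temperature.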

[6] = qHTS assay to identify small molecule HDAC inhibitors - cell viability counter screen (AID 1259365); note: nearly all actives have a fitted effect of over 50% in size; note: potency is the fitted concentration of half-maximal effect; for activity change, negative = cytotoxicity: series mostly up to about 92 µM
Method in brief: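 After overnight seeding at 1,500 cells per well, wild-type HCT-116 cultures took up compounds in DMSO for 2hr at 37 C. Viable cell content came from luminescence with CellTiter-Glo.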

[7] = qHTS assay to identify small molecule agonists of the sonic hedgehog signaling (Shh) pathway - cell viability counter screen (AID 1259366); note: nearly all actives have a fitted effect of over 50% in size; note: potency is the fitted concentration of half-maximal effect
Method in brief: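 Same-well cytotoxicity read. Gli1-Luc reporter 3T3 cells; compounds 24hr, 37C/5% CO2; CellTiter-Fluor fluorescence.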

[8] = qHTS assay to identify small molecule antagonists of the sonic hedgehog signaling (Shh) pathway - cell viability counter screen (AID 1259367); note: nearly all actives have a fitted effect of over 55% in size; note: potency is the fitted concentration of half-maximal effect
Method in brief: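 Seed 3T3 Gli1-Luc cells at 2,000 per well; incubate 4 hr; add compound in DMSO, then conditioned medium; incubate at 37C with 5% CO2; add CellTiter-Fluor after 23 hr; read fluorescence 1 hr later.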

[9] = qHTS assay to identify small molecule agonists of the sonic hedgehog signaling (Shh) pathway (AID 1259368; calls by dose curve;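 note: NIH/3T3-derived 3T3Gli1-Luc cells carrying a stable Gli1-driven firefly luciferase reporter; series mostly up to about 92 µM; nearly all actives have a fitted effect of over 15% in size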)
Method in brief: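 Mouse fibroblast (NIH/3T3) reporter cells with stably integrated Gli1-Luc were treated 24 hr with compound; firefly luciferase luminescence served as the read-out.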

[10] = qHTS assay to identify small molecule antagonists of the sonic hedgehog signaling (Shh) pathway (AID 1259369; calls by dose curve; note: nearly all actives have a fitted effect of over 45% in size; note: potency is the fitted concentration of half-maximal effect)
Method in brief: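 Conditioned medium drives Shh signalling in 3T3Gli1-Luc cells; compounds in DMSO co-applied, 24hr at 37 C, then luciferase luminescence.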

[11] = target: Estrogen receptor beta (Homo sapiens) (UniProt Q92731); experiment: qHTS assay to identify small molecule agonists of the estrogen receptor beta (ER-beta) signaling pathway (AID 1259377; active = well fitted activation curve with a large enough effect in the signal ratio in the repeat runs, not every such curve was filed as active; the % refers to the signal ratio)
Method in brief: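 Read-out: beta-lactamase FRET fluorescence. Cell line: ER-beta-UAS-bla HEK293T in 2% charcoal-stripped FBS. Exposure: 16 hr at 37C. Substrate step: 2 h at room temperature.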

[12] = target: Estrogen receptor beta (Homo sapiens) (UniProt Q92731); experiment: qHTS assay to identify small molecule antagonists of the estrogen receptor beta (ER-beta) signaling pathway (AID 1259378; active = well fitted inhibition curve with a large enough effect in the signal ratio in the repeat runs, not every such curve was filed as active; the % refers to the signal ratio)
Method in brief: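 ER-beta-UAS-bla HEK293T cells in 2% charcoal-stripped FBS medium treated with compound plus 1nM final 17-beta-estradiol for 16 hr at 37C. Beta-lactamase reporter read by FRET substrate fluorescence after 2 hours at room temperature.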

[13] = qHTS assay to identify small molecule agonists of the androgen receptor (AR) signaling pathway in the presence of an antagonist - cell viability counter screen (AID 1259379); note: nearly all actives have a fitted effect of over 25% in size; note: potency is the fitted concentration of half-maximal effect;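 for activity change, negative = cytotoxicity: MDA-kb2 human breast cancer cells carrying an MMTV luciferase reporter; series mostly up to about 92 µM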
Method in brief: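 A CellTiter-Fluor read-out measured viability of MDA-kb2 reporter cells (MMTV promoter with AR and GR response elements). Treatment: nilutamide 3.0uM final with compounds at 15 concentrations, 16 hr, 37C, 0% CO2.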

[14] = qHTS assay to identify small molecule agonists of the estrogen receptor beta (ER-beta) signaling pathway - cell viability counter screen (AID 1259380); note: nearly all actives have a fitted effect of over 30% in size
Method in brief: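 Cells used were ER-beta-UAS-bla HEK293T in medium with 2% charcoal-stripped FBS. They were treated for 16 hr at 37C. Viability came from CellTiter-Glo luminescence.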

[15] = qHTS assay to identify small molecule antagonists of the estrogen receptor beta (ER-beta) signaling pathway - cell viability counter screen (AID 1259382); note: series mostly up to about 92 µM; nearly all actives have a fitted effect of over 55% in size
Method in brief: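 Agonist-stimulated (1nM E2) ER-beta-UAS-bla HEK293T cells are incubated with library compounds for 16 hr at 37C. Cell viability is then assessed in the reporter-assay wells by adding CellTiter-Glo and reading luminescence after 30 min.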

[16] = target: Estrogen receptor (Homo sapiens) (UniProt P03372); experiment: qHTS assay to identify small molecule agonists of the estrogen receptor alpha (ER-alpha) signaling pathway in the presence of an antagonist (AID 1259383; calls by dose curve; note: top concentration of the series differs between compounds; nearly all actives have a fitted effect of over 15% in size)
Method in brief: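 Using VM7Luc4E2 cells seeded 24hr before treatment, antagonist ICI-182,780 (10.0nM final) was added, followed by compounds at 15 concentrations. Plates incubated 22hr; ONE-Glo luminescence quantified reporter activity.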

[17] = qHTS assay to identify small molecule agonists or antagonists of the thyroid stimulating hormone receptor (TSHR) signaling pathway - wild type cell line counter screen (AID 1259384; calls by dose curve)
Method in brief: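 Wild-type Hek293 cells, 800/well, 18 h at 37C, then compound with Ro20-1724 for 30 min RT. cAMP by HTRF (cAMP-d2/anti-cAMP cryptate), 1 h RT, fluorescence read. 15 concentrations, triplicates.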

[18] = qHTS assay to identify small molecule phospholipidosis (PLD) inducers (AID 1259344; active = well fitted curve in the direction sought with a large enough effect; an effect the other way counts as inactive or inconclusive)
Method in brief: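 Quantitative HTS in HepG2: compound plus LipidTOX Red dye for 24 h, paraformaldehyde fixation with Hoechst 33342, widefield high-content imaging; amiodarone as positive and DMSO as negative control.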
% is set by controls: 0 for no effect and ±100 for the full control effect.

Chain of Estrogen receptor (Homo sapiens) (P03372 whole entry, looked up): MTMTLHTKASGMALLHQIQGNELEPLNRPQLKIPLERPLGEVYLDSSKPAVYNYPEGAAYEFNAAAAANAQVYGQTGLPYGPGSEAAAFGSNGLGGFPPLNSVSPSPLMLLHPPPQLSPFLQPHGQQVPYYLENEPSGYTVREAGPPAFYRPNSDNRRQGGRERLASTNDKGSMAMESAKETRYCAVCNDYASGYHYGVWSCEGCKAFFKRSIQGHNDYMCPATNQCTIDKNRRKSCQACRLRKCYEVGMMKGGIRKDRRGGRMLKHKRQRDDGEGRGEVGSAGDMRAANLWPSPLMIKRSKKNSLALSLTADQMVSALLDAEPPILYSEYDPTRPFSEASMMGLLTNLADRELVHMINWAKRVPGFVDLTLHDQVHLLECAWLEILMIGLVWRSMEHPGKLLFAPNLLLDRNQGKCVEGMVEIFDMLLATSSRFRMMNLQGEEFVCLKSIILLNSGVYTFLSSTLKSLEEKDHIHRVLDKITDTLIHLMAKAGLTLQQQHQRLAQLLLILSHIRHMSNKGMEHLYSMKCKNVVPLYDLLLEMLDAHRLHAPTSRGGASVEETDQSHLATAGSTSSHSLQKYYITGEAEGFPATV
Chain of Estrogen receptor beta (Homo sapiens) (Q92731 whole entry, looked up): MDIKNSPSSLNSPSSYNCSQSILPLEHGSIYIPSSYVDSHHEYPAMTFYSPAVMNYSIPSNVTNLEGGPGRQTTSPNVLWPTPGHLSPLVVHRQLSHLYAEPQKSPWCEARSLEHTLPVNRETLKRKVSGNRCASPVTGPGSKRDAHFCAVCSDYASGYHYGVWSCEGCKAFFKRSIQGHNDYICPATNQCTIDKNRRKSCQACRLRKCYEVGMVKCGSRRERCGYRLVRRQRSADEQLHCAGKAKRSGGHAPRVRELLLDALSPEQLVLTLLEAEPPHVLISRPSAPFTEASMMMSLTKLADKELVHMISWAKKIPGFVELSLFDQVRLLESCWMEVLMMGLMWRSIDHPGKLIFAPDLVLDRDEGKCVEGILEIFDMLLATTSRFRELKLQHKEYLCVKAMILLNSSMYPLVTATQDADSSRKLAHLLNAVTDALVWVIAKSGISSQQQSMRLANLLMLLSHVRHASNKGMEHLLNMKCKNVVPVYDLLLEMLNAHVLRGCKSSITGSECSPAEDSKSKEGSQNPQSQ

CCCCCCCCCCCCCCN(C)C
inactive: cytotoxicity increase [1] -1.47% [at 15.8 µM] | activity change, negative = cytotoxicity [2] 0.479% [at 19 µM] | viability change, negative = cytotoxic [3] -2.29% [at 19 µM] | activity change, negative = inhibition [4] 15.5% [at 19 µM] | activity change, negative = inhibition [5] 1.53% [at 19 µM] | activity change, negative = cytotoxicity [6] 3.73% [at 19 µM] | viability change, negative = cytotoxic [7] -0.743% [at 19 µM] | viability change, negative = cytotoxic [8] 4.21% [at 19 µM] | activity change [9] 1.14% [at 18.9 µM, stronger effect = higher value] | activity change, negative = inhibition [10] 19.6% [at 19 µM] | activation [11] -2.25% [at 19 µM] | activity, negative = inhibition [12] 3.58% [at 19 µM] | activity change, negative = cytotoxicity [13] -0.611% [at 19 µM] | activity change, negative = cytotoxicity [14] -12.9% [at 19 µM] | activity change, negative = cytotoxicity [15] -7.95% [at 19 µM] | activation [16] 2.36% [at 19 µM] | cAMP activity change [17] -2.36% [at 18.9 µM, stronger effect = higher value]

CC(=O)OC(C)C[N+](C)(C)C (stereo not given)
inactive: Potency [1] | Potency [2] | Potency [3] | Potency [4] | Potency [18] | Potency [5] | Potency [6] | Potency [7] | Potency [9] | Potency [13] | Potency [14] | Potency [15] | Potency [16] | Potency [17]

CCN(CC)CC(=O)Nc1c(C)cccc1C(=O)OC
inactive: Potency [1] | Potency [2] | Potency [3] | Potency [4] | Potency [5] | Potency [6] | Potency [7] | Potency [8] | Potency [9] | Potency [10] | Potency [11] | Potency [13] | Potency [14] | Potency [15] | Potency [16] | Potency [17]

CCN(Cc1cccc(S(=O)(=O)O)c1)c1ccc(C(=C2C=CC(=[N+](CC)Cc3cccc(S(=O)(=O)O)c3)C=C2)c2ccc(O)cc2S(=O)(=O)[O-])cc1
active: Potency [2] 16.6 µM | Potency [3] 18.6 µM | Potency [4] 16.6 µM | Potency [5] 3.71 µM | Potency [6] 9.32 µM | Potency [7] 16.6 µM | Potency [8] 16.6 µM | Potency [10] 4.67 µM | Potency [13] 16.6 µM
inactive: Potency [1] | Potency [9] | Potency [12] | Potency [16]
